Assay outcomes: PubChem, National Center for Advancing Translational Sciences (NCATS)
An excerpt weighted towards active compounds, which were near 4.6% of everything screened.
D1 ag: Allosteric Agonists of the Human D1 Dopamine Receptor: qHTS; D(1A) dopamine receptor (Homo sapiens), P21728; HEK293 T-REx D1 cells, calcium flux, agonist mode; activation, % at 2 µM; 360,000 compounds, 1% hits; note: 0% is about no effect
Target sequence (P21728 whole entry, looked up): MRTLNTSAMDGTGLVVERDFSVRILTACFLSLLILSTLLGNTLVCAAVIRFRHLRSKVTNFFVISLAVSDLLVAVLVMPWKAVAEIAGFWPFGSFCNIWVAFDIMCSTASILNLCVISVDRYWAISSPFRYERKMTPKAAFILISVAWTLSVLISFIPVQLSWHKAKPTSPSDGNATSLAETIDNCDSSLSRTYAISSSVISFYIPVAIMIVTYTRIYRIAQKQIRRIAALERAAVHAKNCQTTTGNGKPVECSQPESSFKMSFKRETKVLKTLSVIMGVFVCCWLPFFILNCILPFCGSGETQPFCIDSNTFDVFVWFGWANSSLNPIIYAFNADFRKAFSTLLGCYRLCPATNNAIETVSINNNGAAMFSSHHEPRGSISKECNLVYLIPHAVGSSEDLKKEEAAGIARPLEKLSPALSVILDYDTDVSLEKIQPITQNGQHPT
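Inducible HEK293 T-REx D1 cells, force-coupled to calcium signalling, were plated at 4000 cells/well with tetracycline and held overnight at 30 C. After no-wash calcium dye loading, compound-evoked calcium rise over 180 s flagged agonists.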
D1 antag: Antagonist of Human D 1 Dopamine Receptor: qHTS | HEK293 TREx D1 cells, calcium flux, dopamine EC80; hits give low values | activity change, negative = inhibition, % at 10 µM | 360,000 compounds, 3.2% hits; in the data active = activity change below about -30%; note: % is set by controls: 0 for no effect and ±100 for the full control effect
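Tetracycline-induced HEK293 T-REx cells with force-coupled D1 receptor were loaded with a no-wash calcium dye. Compound was added after a 10 s baseline and read kinetically for 180 s; EC80 dopamine was then added and calcium flux followed another 180 s.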
TRHR enhancer: qHTS for Small Molecule Agonists and Allosteric Enhancers of Human TRH Receptor: Primary Screen for Enhancers. 360,000 compounds, 0.66% hits. enhancement, % at 2 µM. TRHR cells, fluo-8 calcium fluorescence, EC20 TRH enhancement. Thyrotropin-releasing hormone receptor (Homo sapiens), P34981; in the data active = enhancement above about 30%; note: 0% is about no effect
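Enhancer read-out: after compound pinning and an initial kinetic agonist-mode read, an EC20 of TRH (10 nM final) was injected and fluo-8 calcium signal (Ex 480/Em 530) followed at 1 s/cycle for 100 cycles in TRHR-expressing cells.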
D1 PAM: Potentiators of Human D1 Dopamine Receptor: qHTS. potentiation, % at 10 µM. AID 504651, 2011. HEK293 TREx D1 cells, calcium flux, dopamine EC20 potentiation. D(1A) dopamine receptor (Homo sapiens), P21728. 360,000 compounds, 0.036% hits; in the data active = potentiation above about 30%; note: 0% is about no effect
TRHR agonist: qHTS for Small Molecule Agonists and Allosteric Enhancers of Human TRH Receptor: Primary Screen for Agonists; Thyrotropin-releasing hormone receptor (Homo sapiens), P34981; TRHR cells, calcium flux fluo-8, FDSS agonist mode; activation, % at 2 µM; 360,000 compounds, 0.18% hits; AID 493084, 2011; note: 0% is about no effect
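Agonist-mode FDSS calcium read (Ex 480/Em 530, 1 s cycles) in 1536-well TRHR cells with fluo-8 dye, after 10-cycle baseline and 23 nL compound addition; TRH at EC20 (10 nM final) added afterwards for the enhancer phase.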
Active calls of the source: *; . = no result shown. Cut-off read from the data, not from the text of the source, unless noted: active = activation above about 30%; inactive = the rest.

SMILES	D1 ag	D1 antag	TRHR enhancer	D1 PAM	TRHR agonist
COc1ccc(NC(=O)N2CCCCCC2)cc1	1	-37*	-2	-17	-2
CCc1ccc(CN2CCc3nc(Nc4ccc5c(c4)OCCO5)ncc3C2)cc1	1	-66*	4	0	1
COc1ccc(OC)c(NC(=O)Cn2cc(C(=O)c3cccs3)c3ccccc32)c1	1	-34*	7	4	0
O=C(CSc1nc(O)cc(=O)[nH]1)C1CC1	10	-9	9	-3	-2
N=c1oc2ccccc2cc1C(=O)Nc1ccccc1	8	18	-2	0	0
COc1ccc(-c2ccc(C(=O)O)c(=O)[nH]2)cc1	5	-30*	-3	-2	0
Cc1nn(-c2ccccc2)c(-c2ccccc2)c1C(=O)O	1	3	-9	0	0
CN(Cc1ccccc1)C(=S)NC(=O)c1ccccc1	5	9	31*	3	0
COC(=O)C(O)(CC(=O)Nc1cc(Cl)ccc1Cl)C(F)(F)F (stereo unspecified)	0	-19	7	-4	0
COc1ccc(/C=N/NC(=O)c2c([N+](=O)[O-])c(C)nn2C)cc1	-1	13	-2	-1	0
COc1cc(/C=C/[N+](=O)[O-])ccc1OC(=O)c1cc2ccccc2oc1=O	1	39	1	1	1
COc1ccc(CN2CCc3ccc(NC(=O)CCc4ccccc4OC)cc3C2)c(O)c1	2	-83*	-2	-20	1
CCCCOc1ccc(C(=O)NCC(=O)N2CC(C)OC(C)C2)cc1 (stereo unspecified)	3	-2	-1	1	0
Cc1cc(/C=C2\SC(=S)NC2=O)c(C)[nH]1	33*	8	-1	6	11
O=S(=O)(c1cccs1)N1CCC(Cc2ccccc2)CC1	11	-42*	-11	0	1
COc1ccc(OC2CCN(S(=O)(=O)c3ccc(OC)c(OC)c3)CC2)cc1	7	-23	15	-2	0
CSC1=NC(C(Cl)(Cl)Cl)N=C(c2ccc(C)cc2)N1 (stereo unspecified)	0	-85*	1	-5	0
CCN(CC)S(=O)(=O)c1ccc(S(=O)(=O)Nc2c(C)nn(C)c2C)cc1	5	0	0	4	1
CC1CN(C(=O)N2c3ccccc3Sc3ccccc32)C(C)CC1=O (stereo unspecified)	1	32	6	4	0
CCN(CC)CCC(c1ccc2c(c1)OCO2)c1c(OC)cc(OC)c2ccc(=O)oc12 (stereo unspecified)	6	-9	1	-10	0
CCOc1ccc(S(=O)(=O)N(CC(=O)Nc2ccc3c(c2)OCO3)c2ccc(C)cc2)cc1	9	-16	4	-2	0
Cc1oc(-c2ccc(C(=O)NCc3ccccc3F)cc2)nc1COc1ccccc1	11	-54*	-20	-4	1
CC(C)N(C(=O)CSc1ccc(S(=O)(=O)N2CCCCC2)cn1)c1ccccc1	2	-37*	-4	-5	-1
CC(C#N)Sc1nnc(Nc2ccccc2)s1 (stereo unspecified)	2	-25	24	-6	0
CCN(c1ccccc1)S(=O)(=O)c1nnc(NC(=O)c2cccs2)s1	23	-41*	6	-3	0
SMILES	D1 ag	D1 antag	TRHR enhancer	D1 PAM	TRHR agonist
CCCNc1ncnc2nc[nH]c12	-1	0	2	10	0
COc1ccc(NC(=O)N(C2CCCCC2)C(C)c2cccnc2)c(OC)c1 (stereo unspecified)	3	-7	-8	-3	0
Cc1cccc(NS(=O)(=O)c2ccc(C)c(C(=O)NCc3ccncc3)c2)c1	0	5	3	0	0
COc1ccc(CC(C)CC(=O)NCCc2ccc(OC)c(OC)c2)cc1 (stereo unspecified)	1	-75*	-11	-2	0
CCOc1ccc(/C=C/c2nc3ccccc3n2S(=O)(=O)c2ccc(Br)cc2)cc1	2	7	-4	3	0
Cc1ccc(NC(=O)c2cccc3cccnc23)cc1	0	-31*	-1	-7	0
COC(=O)CCCNC(=O)c1ccc2[nH]c(C)c(C)c2c1	0	5	-7	-2	0
CCN(CC)c1ccc(/C=N/NC(=S)NCc2ccco2)cc1	3	-1	13	-7	0
Cc1cc(=O)n2c(n1)NC(=NCc1ccccc1)NC2c1ccccc1 (stereo unspecified)	1	-7	2	1	0
CCOC(=O)C1=C(COC(=O)/C=C/c2cc(OC)c(OC)c(OC)c2)NC(=O)NC1C (stereo unspecified)	1	-39*	0	-5	0
Cc1ccc(NC2=NC3(CCCCC3)N=C(N)N2)c(C)c1	-1	-66*	-5	-6	0
CCCn1c(SCC(=O)NC2CCCCC2)nnc1C1CC1	2	16	33*	-5	0
CN(CC1CCCN(CCc2ccccc2F)C1)C(=O)c1ccoc1 (stereo unspecified)	1	8	1	3	1
COc1ccc(C(C)=O)cc1CSc1ccc(S(=O)(=O)N2CCCCC2)cn1	3	-44*	2	1	0
COc1ccc(NC(=O)c2cn3c4c(ccc(Cl)c4c2=O)OC(C)C3)cc1OC (stereo unspecified)	3	16	50*	8	-1
CN(C)CCNC(=O)COc1ccc(C23CC4CC(CC(C4)C2)C3)cc1	33*	7	2	-3	1
Cc1ccc(-n2c(-c3ccco3)n[nH]c2=S)cc1	3	-9	3	3	-3
Cc1c(N=C/C=C2\N(C)c3ccccc3C2(C)C)c(=O)n(-c2ccccc2)n1C	6	5	-2	-2	1
CCc1cccc(C)c1NS(=O)(=O)c1ccc(-n2cccn2)cc1	22	-47*	3	-1	-1
NS(=O)(=O)c1ccc(CCNC(=O)c2cc(=O)[nH]c3ccccc23)cc1	2	1	6	-7	-1
Cc1ccc(-n2nc3c(c2NC(=O)c2ccco2)CS(=O)(=O)C3)c(C)c1	1	-5	3	-4	0
C/C(=N\N(c1ccccc1)c1ccccc1)c1ccco1	1	-8	-2	-2	-1
CC1=NN(c2ccccc2)C(=O)/C1=C\c1ccc(Br)s1	2	5	9	4	0
C=CCc1ccccc1OCC(O)CN1CCN(c2ccccc2)CC1 (stereo unspecified)	-3	-39*	5	0	-2
COc1ccc2nc(-c3ccccc3)cc(OC)c2c1	1	-60*	6	-6	0
